Data taken from PubChem BioAssay.
Unmarked numbers belong to inactive results. The rule behind the calls is not given here. Where a SMILES comes first, the peptide text is derived from it. The star is where a group is joined. Boc = CC(C)(C)OC(=O)*

Each molecule was assayed against Pantothenate synthetase (Mycobacterium tuberculosis (strain ATCC 25618 / H37Rv)) (UniProt P9WIL5) (assay: Coupled enzyme confirmation of inhibitors against recombinant Mtb PanC (AID 375;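 note: 0% = full reaction with vehicle and 100% = no enzyme background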)). Settings: coupled enzyme assay; at 10 µM, stronger effect = higher value.
Pantothenate synthetase (Mycobacterium tuberculosis (strain ATCC 25618 / H37Rv)), sequence (P9WIL5 whole entry, looked up): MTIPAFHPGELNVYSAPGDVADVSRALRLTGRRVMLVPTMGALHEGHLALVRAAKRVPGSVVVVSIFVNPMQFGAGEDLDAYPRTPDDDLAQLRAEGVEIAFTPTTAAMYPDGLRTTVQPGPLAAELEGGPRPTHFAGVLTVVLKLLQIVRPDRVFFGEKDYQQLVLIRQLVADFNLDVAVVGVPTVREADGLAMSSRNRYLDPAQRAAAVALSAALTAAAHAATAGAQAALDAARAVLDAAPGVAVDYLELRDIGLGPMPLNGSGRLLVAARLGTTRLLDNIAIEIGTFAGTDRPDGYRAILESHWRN

| Structure (SMILES) | inhibition |
| --- | --- |
| COc1cc(OC)cc(C(=O)N2c3ccc(F)cc3CCC2C)c1 (stereo not given) | 0% |
| Cc1nc2ccccn2c1P(=O)(N1CCCCC1)N1CCCCC1 | 4% |
| COc1ccc(CN(CC(=O)NCC2CCCO2)C(=O)CCC(=O)Nc2cc(C)on2)cc1 (stereo not given) | 0% |
| O=C(O)c1ccc2c3c(ncnc13)-c1ccccc1C2=O | 1% |
| CCOc1nc(NCCC2=CCCCC2)nc(N2CCOCC2)n1 | 0% |
| Cn1cnnc1Sc1nc2c(c(=O)n(C)c(=O)n2C)n1Cc1ccccc1Cl | 0% |
| Cc1c(NC(=O)C(C)OC(=O)C(NC(=O)c2ccco2)C(C)C)c(=O)n(-c2ccccc2)n1C (stereo not given) | 8% |
| Cc1cccc(-n2c(SCc3cc(=O)n4ccsc4n3)nc3ccccc32)c1 | 0% |
| CCCCn1c(SCC(=O)N2CC(=O)Nc3ccccc32)nnc1-c1ccoc1C | 3% |
| c1ccc(CCNc2ccc3nncn3n2)cc1 | 2% |
| CCOc1cc(C(=O)N(C)Cc2cc3cc(OC)ccc3[nH]c2=O)cc(OCC)c1OCC | 0% |
| CCOC(=O)c1nnc2cc(-c3ccc(Br)cc3)nn2c1C | 0% |
| O=C(COc1cccc(Oc2ccccc2)c1)Nc1ncccn1 | 2% |
| O=S1(=O)CCN2C(=N1)SC1=C2CCN(Cc2ccccc2)C1 | 2% |
| O=C(CN1C(=O)C2CC=C(Cl)CC2C1=O)Nc1ccc(C(=O)O)cc1 (stereo not given) | 0% |
| C=CCOC(=O)COc1ccc2c(C)c(C)c(=O)oc2c1C | 0% |
| NC(=O)C1CCN(C(=O)c2cc3n(n2)C(C(F)(F)F)CC(c2ccco2)N3)CC1 (stereo not given) | 0% |
| CCCCN(C)Cc1c(C)[nH]c2c(Cl)cccc2c1=O | 5% |
| COc1ccc(CCNC(=O)c2ccc(N3CCCC3=O)cc2)cc1OC | 0% |
| CCOC(=O)N1CCC(NC(=O)CSCc2nc(-c3cccc(OC)c3)oc2C)CC1 | 0% |

| Structure (SMILES) | inhibition |
| --- | --- |
| Cc1ccc2nsnc2c1S(=O)(=O)N1CCN(Cc2ccc3c(c2)OCO3)CC1 | 5% |
| CN1CCCC(OC(=O)c2ccc3c(c2)OCCO3)C1 (stereo not given) | 0% |
| Cc1ccc2cc(C(c3nnnn3CC3CCCO3)N3CCCC4(CCCCC4)C3)c(=O)[nH]c2c1 (stereo not given) | 0% |
| Oc1ccc(/C=C/c2cc(O)cc(O)c2)cc1 | 0% |
| C=C(C)Cn1c(N2CCN(CC)CC2)nc2c1c(=O)[nH]c(=O)n2C | 0% |
| Cc1ccc2nc(-c3ccc(S(=O)(=O)N4CCOCC4)cc3)cn2c1 | 0% |
| COCCn1c(CN2CCN(c3cccc(Cl)c3)CC2)nc2c1c(=O)n(C)c(=O)n2C | 0% |
| O=C(CN1C(=O)CCSc2ccccc21)Nc1ccccc1 | 0% |
| Cc1ccc(NC(=O)Cn2cccc2)cc1Cl | 0% |
| CCOc1ccc(-c2nc(C#N)c(N3CCCCCC3)o2)cc1 | 4% |
| CC(C)(C)OC(=O)N1CCCC1C(=O)NC(Cc1ccccc1)C(=O)O (stereo not drawn) (Boc-Pro-Phe-OH; configuration not given here) | 4% |
| COCCNC(=O)CN1CCC(NC(=O)Nc2ccc(C(F)(F)F)cc2)CC1 | 4% |
| COc1cc(C(=O)OCc2cc3ccccc3[nH]c2=O)cc(OC)c1OC | 4% |
| O=S(=O)(c1ccccc1)N1CCSC1c1ccco1 (stereo not given) | 3% |
| Cc1noc(C)c1CSc1ccccc1C(=O)N1CCN(c2ccccc2)CC1 | 0% |
| COc1ccccc1N1CCN(C(=O)c2c(-c3c(Cl)cccc3Cl)noc2C)CC1 | 0% |
| Cc1ccccc1-n1nnnc1SCC(=O)Nc1ccc(S(=O)(=O)N2CCCC2)cc1 | 0% |
| O=S1(=O)Nc2c(ccc3cccnc23)-c2ccccc21 | 0% |
| C=CCn1c(=O)/c(=C/c2ccc(O)cc2)s/c1=C(/C#N)c1nnc2n1CCCCC2 | 0% |
| Cc1nc(SCC#N)c2c(C)c(C)sc2n1 | 0% |
